In the supplement of paper PMC3334620:
Over roughly 33,000 sequences, “E-score (-0.5 to 0.5)” has its median near -0.041; the highest 2% begin near 0.37. The list comes from a sample in which the highest values are over-represented; it also holds similar and randomly drawn sequences.

target: T1, Ecm22 (UniProt Q05958); experiment: PBM E-score (8-mer binding enrichment) (E-score (-0.5 to 0.5)); higher = stronger / more preferred TF binding; details: protein concentration: 200 nM; construct: GST-full length
T1 sequence: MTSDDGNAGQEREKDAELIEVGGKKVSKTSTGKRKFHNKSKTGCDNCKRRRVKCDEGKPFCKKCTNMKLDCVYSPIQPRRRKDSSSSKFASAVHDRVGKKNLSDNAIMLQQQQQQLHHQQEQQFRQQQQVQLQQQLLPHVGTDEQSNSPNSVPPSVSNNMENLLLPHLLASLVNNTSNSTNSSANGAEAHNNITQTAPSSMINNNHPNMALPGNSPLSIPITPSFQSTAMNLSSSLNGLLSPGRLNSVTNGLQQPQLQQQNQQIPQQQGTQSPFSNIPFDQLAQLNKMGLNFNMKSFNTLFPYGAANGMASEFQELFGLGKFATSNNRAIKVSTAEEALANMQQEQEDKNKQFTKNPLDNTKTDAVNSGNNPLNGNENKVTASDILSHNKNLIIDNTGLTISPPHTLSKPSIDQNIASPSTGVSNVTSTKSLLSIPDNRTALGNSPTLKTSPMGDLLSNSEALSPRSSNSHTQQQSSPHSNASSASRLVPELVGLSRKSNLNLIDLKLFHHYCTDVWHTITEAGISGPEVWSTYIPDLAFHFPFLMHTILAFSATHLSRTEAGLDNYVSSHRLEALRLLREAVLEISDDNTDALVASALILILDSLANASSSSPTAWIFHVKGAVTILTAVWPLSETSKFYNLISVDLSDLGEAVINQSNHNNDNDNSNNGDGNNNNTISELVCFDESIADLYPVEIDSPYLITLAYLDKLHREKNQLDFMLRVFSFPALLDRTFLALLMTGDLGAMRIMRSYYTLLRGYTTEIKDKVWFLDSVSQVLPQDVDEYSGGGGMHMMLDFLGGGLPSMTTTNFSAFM
In short: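 The E-score, a modified Wilcoxon-Mann-Whitney statistic, was computed by the Universal PBM Analysis Suite for every ungapped eight-base word pooled with its reverse complement. Scans behind it were normalised with masliner after bound GST-tagged yeast transcription factors were detected with fluorescent anti-GST. The proteins, at about 100-200 nM, had been applied to universal all-10-mer Agilent arrays made double-stranded by primer extension.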

| Sequence | PBM E-score |
| --- | --- |
| AGGAAGGG | -0.211 |
| GCCCGGCC | -0.229 |
| ATACGTGA | 0.171 |
| CTTTGGAC | -0.0902 |
| ACTCGTCA | 0.0424 |
| ATCGTTAA | 0.403 |
| TAAACGCA | 0.292 |
| AGTATTTA | -0.0192 |
| ACGACAGC | 0.319 |
| GCAGAGAC | -0.357 |
| GTGAACGA | 0.426 |
| AGAACGAC | 0.425 |
| AGGCCGAC | -0.106 |
| AATCGAGG | 0.0537 |
| TACGACTA | 0.438 |
| ACAGGTCC | -0.142 |
| CGGCATCA | 0.0766 |
| GCGTCGAA | 0.0462 |
| GACACTCC | -0.0444 |
| CTTCGTTA | 0.303 |
| ATTCTGGG | -0.192 |
| AACGGTTA | 0.27 |
| CCCTTCTC | -0.218 |
| CGACTGAA | 0.163 |
| CAGGCACG | -0.112 |

| Sequence | PBM E-score |
| --- | --- |
| ACGACAAC | 0.366 |
| ACCTTTCG | 0.094 |
| ATCCTTTA | -0.159 |
| ACTTTAGG | -0.0481 |
| AGCATCGG | -0.0521 |
| AGTCGTGC | -0.0872 |
| CCTATACG | 0.465 |
| ATACGGGA | 0.389 |
| AGAGAGAT | -0.163 |
| AGCGTGGG | -0.0957 |
| ACATCTTG | -0.0408 |
| AGCAGGGC | -0.0233 |
| CGCGCAAA | 0.188 |
| CACCATGG | -0.173 |
| AGTAAATA | 0.00942 |
| ACATAGCA | -0.131 |
| ACCGTTCT | 0.135 |
| TCGTAAGA | 0.407 |
| AATTTTGA | 0.0335 |
| TGCAGCCA | -0.171 |
| CAGCCTCA | -0.00094 |
| TAGTACCA | -0.124 |
| ATTATACA | 0.0593 |
| ACGACCAC | 0.35 |
| AAATCGTC | 0.127 |

| Sequence | PBM E-score |
| --- | --- |
| GTCGTACA | 0.484 |
| TGCGACAA | 0.141 |
| CCTTTCGA | 0.142 |
| GATTAGCC | 0.0338 |
| GTTAGGGA | 0.0493 |
| ACGCGGGA | 0.062 |
| AAGGTACG | 0.434 |
| CACGAGAA | 0.143 |
| CAGGAACC | -0.171 |
| GCCGGCGA | -0.117 |
| AAGCGTTA | 0.00424 |
| ACCATAGC | -0.261 |
| AGGAAATG | -0.11 |
| GGCGTTAA | -0.0419 |
| ACGATACT | 0.313 |
| CGAACAAA | 0.2 |
| AGACGACC | 0.0158 |
| CTACGGTC | 0.0518 |
| AGGGTACC | -0.323 |
| ATAGCCCC | -0.223 |
| GGGGACCA | -0.259 |
| CTCTCGTA | 0.457 |
| ACGGGTCG | 0.267 |
| CAACGATA | 0.263 |
| GCCTGAAA | -0.139 |

| Sequence | PBM E-score |
| --- | --- |
| CCGCAATA | 0.0155 |
| CGCCACTC | -0.016 |
| ACCCTCGC | 0.194 |
| CGTACAAA | 0.412 |
| CCGTTTAA | 0.441 |
| AAGGGCTG | -0.377 |
| ACGATAAT | 0.309 |
| AAGTTGGT | 0.0141 |
| GGTTCATA | 0.0139 |
| CCTTGAAA | -0.0768 |
| CGTAAATA | 0.377 |
| AGTACGTC | 0.0542 |
| GCAGTAAA | -0.0139 |
| CCGCTACG | 0.339 |
| ACGAACAA | 0.38 |
| AACTGCGG | 0.0437 |
| ATACGGAG | 0.385 |
| GGCGTACC | 0.279 |
| AAGTACGA | 0.448 |
| GGATACTA | -0.144 |
| ATACGACG | 0.485 |
| CGGATTTC | 0.0823 |
| CATGGCGC | -0.137 |
| CGCTCGGA | 0.252 |
| AGTTTGCC | -0.117 |

| Sequence | PBM E-score |
| --- | --- |
| AGGTCTGC | -0.195 |
| ACGAACGA | 0.447 |
| ATGTATAA | 0.0604 |
| AGTCGTTC | 0.425 |
| AATACTAG | 0.0461 |
| AACGAACA | 0.409 |
| ACGTACGC | 0.239 |
| AAACGTAT | 0.319 |
| CTTCTTCA | -0.341 |
| AACCCCGT | 0.0296 |
| ACACGGTG | -0.0453 |
| GGTTCCAC | -0.237 |
| TCCAGGGA | -0.173 |
| ACGAGCGA | 0.409 |
| GACGCCTA | -0.221 |
| ATACGATG | 0.472 |
| TCGAACAA | 0.109 |
| CAGAACGA | 0.379 |
| TCGTTAAA | 0.44 |
| GAGGCGTA | 0.155 |
| ATCGTAAG | 0.308 |
| AGTCCCAG | -0.0584 |
| ACCACCAT | -0.103 |
| GGTATACC | 0.0922 |
| GGTTCGTA | 0.443 |

| Sequence | PBM E-score |
| --- | --- |
| CACGTCCG | -0.21 |
| CGTCGTTA | 0.374 |
| GCCCGTCC | -0.279 |
| GGGGCAGA | -0.0715 |
| GACGATCA | -0.0466 |
| ACCCTCGA | -0.16 |
| CCTCGTAA | 0.446 |
| AGCATACT | 0.0121 |
| GAAGCAGA | -0.215 |
| AAACCACT | -0.153 |
| CTGTACAA | -0.0518 |
| CCGGTACG | 0.448 |
| AAACTCCG | -0.112 |
| AGTTACGG | 0.138 |
| CCGTCTTC | -0.175 |
| CCGAACAA | 0.127 |
| GCCCGTAA | 0.221 |
| CGCTTGGC | 0.0372 |
| GAAACGGC | 0.2 |
| AACGTTTA | 0.319 |
| ACTCAACC | -0.0151 |
| AGTTCCAC | 0.0665 |
| AAACGGTT | 0.262 |
| TAATCGCA | 0.215 |
| ATCGTACG | 0.437 |

| Sequence | PBM E-score |
| --- | --- |
| CGATTCGC | 0.221 |
| AATAAGGC | -0.225 |
| AAGCTCAG | -0.321 |
| AGACCTTG | -0.252 |
| ATGGTTCA | 0.0295 |
| GAGTACGC | -0.0338 |
| CTAGAAGA | -0.0952 |
| CTGTATAA | 0.0431 |
| CGTACGAG | 0.473 |
| ACGACGTC | 0.393 |
| ATATTTAA | 0.0866 |
| ACGATCGG | 0.274 |
| CCAGTCAA | -0.166 |
| ACGAACAT | 0.386 |
| GTTTCCTA | 0.0344 |
| ACCGTAGG | -0.172 |
| CCCGTTAA | 0.256 |
| CAGGGCAG | -0.104 |
| ATCTCACG | -0.0833 |
| AACCAATT | -0.233 |
| CGTACCCC | 0.453 |
| AGTTTATC | 0.0904 |
| CATACGTA | 0.288 |
| ATGACGGC | -0.236 |
| CAGCTGCA | -0.385 |

| Sequence | PBM E-score |
| --- | --- |
| TGAACGCA | 0.0733 |
| CGAGTACG | 0.392 |
| ATTTACGG | 0.31 |
| CAACAACG | 0.209 |
| AAACGGTG | 0.376 |
| ACGACCTA | 0.384 |
| CGTACCCA | 0.406 |
| GGACCTCA | -0.206 |
| CGCAAGCG | 0.142 |
| CACAGAAC | 0.00026 |
| CTCCGTTA | 0.0433 |
| ACGAGGAA | 0.375 |
| AATCTGGA | -0.119 |
| ATTTGCGG | 0.0753 |
| AGTGACAT | -0.283 |
| GCGCTTAA | 0.0179 |
| CGGATACA | 0.162 |
| CGCTACGA | 0.456 |
| GCACGAGA | 0.127 |
| GCAAACGC | 0.0881 |
| GCTACGAA | 0.429 |
| ACGCATAA | 0.0983 |
| CGTAAACC | 0.366 |
| AATTCGTG | -0.036 |
| ATGATACC | 0.146 |

| Sequence | PBM E-score |
| --- | --- |
| AGACCACG | -0.221 |
| CCTACGAC | 0.232 |
| AGTATGGC | -0.0838 |
| CCTTCCGC | -0.184 |
| GTCCGTGA | 0.0485 |
| GGAGTTGA | 0.0109 |
| AAGTGCAA | -0.0854 |
| AGTTCGTG | 0.189 |
| GAATTGTC | -0.0741 |
| AGTGGAAT | -0.0777 |
| ATTCTCAG | -0.308 |
| TCACCAAA | 0.0237 |
| AGTAAACC | -0.0723 |
| CTCGTAAA | 0.475 |
| GGTATATA | 0.168 |
| CATCAATG | -0.153 |
| ATCCCAGC | -0.0508 |
| AATTACGA | 0.361 |
| TAAACGGA | 0.433 |
